Screening results deposited in PubChem BioAssay by National Center for Advancing Translational Sciences (NCATS).
HPGD inh = inhibitors of human 15-hydroxyprostaglandin dehydrogenase (HPGD); purified HPGD, NADH fluorescence kinetic, PGE2 substrate; 150,000 tested, 4.3% active; Potency, µM, most hits filed as inhibitors
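20 nM HPGD preincubated 15 min at room temperature with compound in 50 mM Tris-HCl pH 8, 0.01% Tween 20. Started with 1 mM NAD+ and 30 uM prostaglandin E2; NADH fluorescence (360/450 nm) read 5 times over 30-s intervals, last minus first.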
HttQ103 aggreg = inhibitors of mutant huntingtin aggregate formation in PC12 cells; PC12 HttQ103-GFP aggregates, Acumen cytometry, 40 h; Potency, µM (titrated, usually from 46.1 µM), usual class: inhibitors; 220,000 tested, 1.1% active; AID 1688; active = well fitted curve in the direction sought with a large enough effect; inconclusive = small, poorly fitted or top-dose-only effect, or another doubt; inactive = no such curve, though single readings can be large; an effect the other way counts as inactive or inconclusive; also: nearly all actives have a fitted effect of over 60% in size
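Compounds (qHTS titration) were added to PC12 cells expressing an ecdysone-driven HTT exon 1 Q103–GFP fusion after induction with 100 nM tebufenozide. Aggregate formation was measured as GFP objects in cell lysates.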
JMJD2E inh = inhibitors of human JMJD2E histone demethylase; B2RXH2; JMJD2E catalytic domain, FDH-coupled NADH fluorescence (FDH is formaldehyde dehydrogenase); Potency, µM (series often up to 57.1 µM), most hits filed as inhibitors; 230,000 tested, 1.6% active; AID 2147; also: nearly all actives have a fitted effect of over 50% in size
ALDH1A1 block = inhibitors of human aldehyde dehydrogenase 1A1; Purified ALDH1A1, NADH fluorescence, propionaldehyde substrate; 220,000 tested, 7.3% active; P00352; AID 1030; Potency, µM (titrated, usually from 75.3 µM), most hits filed as inhibitors
Target sequence (P00352 whole entry, looked up): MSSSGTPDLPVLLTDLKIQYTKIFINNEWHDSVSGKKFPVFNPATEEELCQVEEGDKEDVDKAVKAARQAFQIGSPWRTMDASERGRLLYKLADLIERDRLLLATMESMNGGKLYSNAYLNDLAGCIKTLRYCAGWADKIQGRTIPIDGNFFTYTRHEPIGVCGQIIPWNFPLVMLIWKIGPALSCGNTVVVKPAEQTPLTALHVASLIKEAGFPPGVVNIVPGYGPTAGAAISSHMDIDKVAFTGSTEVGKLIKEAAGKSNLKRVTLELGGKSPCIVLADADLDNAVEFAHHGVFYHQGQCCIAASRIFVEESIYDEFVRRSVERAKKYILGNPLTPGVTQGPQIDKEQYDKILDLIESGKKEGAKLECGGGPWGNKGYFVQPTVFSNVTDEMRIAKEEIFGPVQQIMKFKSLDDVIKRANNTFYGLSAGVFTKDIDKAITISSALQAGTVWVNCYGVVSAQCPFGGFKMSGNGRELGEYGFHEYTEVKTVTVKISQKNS
HTT ATP protect = cytoprotection in Huntington HTT-Q103 PC12 cell model; PC12 HTT-Q103 induced, cytoprotection, ATP luminescence, 40 h; Potency, µM (doses to about 56.4 µM), usual class: activators; 230,000 tested, 0.14% active; AID 1471; active = well fitted curve in the direction sought with a large enough effect; inconclusive = small, poorly fitted or top-dose-only effect, or another doubt; inactive = no such curve, though single readings can be large; an effect the other way counts as inactive or inconclusive; also: nearly all actives have a fitted effect of over 45% in size
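Huntington model: PC12 line, ecdysone-inducible HTTQ103 exon1–GFP, tebufenozide 100 nM. Test articles in a dose series. Endpoint luminescence from cellular ATP.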
LMNA splice mod = changes lamin A minigene splicing in HeLa cells; HeLa LMNA splicing GFP/RFP minigene ratio, 48 h; Potency, µM (highest dose often 46.1 µM), actives largely listed as inhibitors; 200,000 tested, 0.01% active; AID 1487; active = well fitted inhibition curve with a large enough effect in the signal ratio, with a control signal flat, not every such curve was filed as active; inconclusive = small, poorly fitted or top-dose-only effect, or effect the other way, or a change in a side signal; the % refers to the signal ratio
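S3 HeLa cells stably expressing lamin A-EGFP splicing minigene plus DsRed2, 600 cells/well, 48 h compound exposure at 37C. Laser-scanning cytometry; analysed as GFP (500-530 nm)/RFP (575-640 nm) total intensity ratio; 0.5% DMSO vehicle.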
Large screens that a line does not name were inactive. An excerpt weighted towards active compounds, which were near 9.2% of everything screened. Unless noted, calls follow the shape of the dose curve; as a rule, active = well fitted inhibition curve with a large enough effect (not every such curve was filed as active); inconclusive = small, poorly fitted or top-dose-only effect, or another doubt; inactive = no such curve, though single readings can be large or run the other way.

COC(=O)C1=C(C(=O)OC)[C@@H]2N(C)c3ccccc3[C@@]23C[C@@H](C(=O)OC)N(S(=O)(=O)c2ccc4c(c2)OCCN4C)C3=N1	ALDH1A1 block inconclusive (no result: HttQ103 aggreg)
COc1ccc(Cn2c(SCc3ccc(C(=O)NC4CCCC4)cc3)nc3cccnc32)cc1	none (no result: HPGD inh, HttQ103 aggreg, JMJD2E inh, ALDH1A1 block, HTT ATP protect)
COc1ccc(N(CC(=O)NCc2ccccc2C)S(=O)(=O)c2ccccc2[N+](=O)[O-])c(OC)c1	none (no result: HPGD inh)
O=[N+]([O-])C(/C=C(\Cl)[N+](=O)[O-])=C(N1CCCCC1)N1CCCCC1	ALDH1A1 block 14µM (no result: HPGD inh, LMNA splice mod)
CCOC(=O)C1=C(C)C(c2ccccc2)NC(=S)N1 (stereo not drawn)	ALDH1A1 block 2.5µM
Cc1ccc(SCCNC(=O)c2ccccc2)cc1	HPGD inh 16µM, ALDH1A1 block inconclusive
O=[N+]([O-])c1cc(N(CCO)CCO)ccc1NCCO	ALDH1A1 block inconclusive (no result: HttQ103 aggreg, JMJD2E inh, LMNA splice mod)
CC(=O)Nc1nc(=S)ss1	HPGD inh 25µM, ALDH1A1 block 3.2µM
COc1ccc(C(=O)N2CCCC(c3nc(-c4cc(OC)c(OC)c(OC)c4)no3)C2)cc1 (stereo not drawn)	HPGD inh 25µM
O=C(COc1ccc(Cl)cc1)N1CCN(c2ncccn2)CC1	none
CCc1n[nH]c(=S)n1/N=C/c1ccc(NC(C)=O)cc1	LMNA splice mod inconclusive (no result: HPGD inh)
CCN(CC)c1ccc(/C=N/N2CCN(Cc3ccccc3)CC2)cc1	JMJD2E inh inconclusive, ALDH1A1 block 7.9µM (no result: HPGD inh)
COc1ccc(NC(=O)C(C)NS(=O)(=O)c2ccccc2)cc1Cl (stereo not drawn)	ALDH1A1 block inconclusive
Cc1[nH]nc(N=CC2=C(O)CC(C)(C)CC2=O)c1-c1ccc(Cl)cc1	ALDH1A1 block 14µM
Cc1ccc(S(=O)(=O)N(C)C)cc1[N+](=O)[O-]	none (no result: HPGD inh, ALDH1A1 block, LMNA splice mod)
CCOC(=O)CSC1=Nc2ccccc2C2=NC(CCC(=O)NCc3ccc(OC)cc3)C(=O)N12 (stereo not drawn)	none (no result: HPGD inh, HttQ103 aggreg, JMJD2E inh, ALDH1A1 block, HTT ATP protect)
Cc1ccc(-n2c(-c3ccccc3)n[nH]c2=S)cc1	HPGD inh inconclusive, JMJD2E inh inconclusive, ALDH1A1 block 32µM
Nc1ncnc2c1[nH]c(=O)n2C1CC(O)C(CO)O1 (stereo not drawn)	none (no result: HttQ103 aggreg, HTT ATP protect)
COC(=O)C/C=C\[C@@H](C)[C@@H](/C=N\O[C@@H]1O[C@H](COC(C)=O)[C@@H](OC(C)=O)[C@H](OC(C)=O)[C@H]1OC(C)=O)NS(=O)(=O)c1ccc(C)cc1	none (no result: HPGD inh, HttQ103 aggreg, JMJD2E inh, LMNA splice mod)
Cc1ccc(CNC(=O)c2cc3c(C)nc4ccccc4c3o2)cc1	HttQ103 aggreg 11µM, LMNA splice mod inconclusive
O=S(=O)(NCc1csc(-c2cccnc2)n1)c1ccc(Cl)s1	none
Cc1cccc(C)c1NC(=O)c1cn(-c2ccccc2)nc1-c1ccccc1	none
CCCNC(=O)OC[C@@H]1O[C@H](CCO/N=C\[C@@H](C)[C@H](OCc2ccccc2)C(C)C)C=C[C@@H]1Oc1ccc(OC)cc1	none (no result: HPGD inh, HttQ103 aggreg, JMJD2E inh, LMNA splice mod)
CCCCN1C=CC(=C2C(=O)c3ccccc3C2=O)C=C1	ALDH1A1 block 2.82µM (no result: HPGD inh, LMNA splice mod)
CCc1n[nH]c(=S)n1/N=C/c1cc(Br)c(OC)cc1OC	HPGD inh 7.94µM, LMNA splice mod inconclusive (no result: HTT ATP protect)
CO[C@H]1C[C@@H](O[C@@H]2[C@H](C)[C@H](O[C@@H]3O[C@@H](C)C[C@@H](N(C)C)[C@@H]3O)[C@H](C)C[C@]3(CO3)C(=O)[C@H](C)[C@H](O)[C@H](C)[C@H](C)OC(=O)[C@@H]2C)O[C@@H](C)[C@H]1O	LMNA splice mod inconclusive
